Measurements: PubChem BioAssay (Tox21)
Several values for one entry are separate records, joined by “and”; a condition that tells them apart may be missing. Equal entries are not always repeated. Records with an inconclusive call do not appear. Where a call stands in place of a potency, no number is given. Some compounds were tested as several samples or in several runs, with calls that do not always agree. Activity calls are given as the source filed them. Unless noted, calls follow the shape of the dose curve; as a rule, active = well fitted curve in the direction sought with a large enough effect in the repeat runs; inconclusive = weak or mixed curves; inactive = no such curve, though single readings can be large; an effect the other way counts as inactive or inconclusive.

Tests used:
[1] = qHTS assay to identify small molecule antagonists of the thyroid receptor (TR) signaling pathway - cell viability counter screen (AID 743064); also: nearly all actives have a fitted effect of over 50% in size; also: potency is read from the fitted curve at half-maximal effect
Outline: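 CellTiter-Fluor readout, 30 min at 37 °C/5% CO2, following 23.5 h incubation of GH3.TRE-Luc cells with test compound and 1 nM T3 (final).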

[2] = qHTS assay to identify small molecule antagonists of the thyroid receptor (TR) signaling pathway (AID 743065); also: nearly all actives have a fitted effect of over 55% in size; also: potency is read from the fitted curve at half-maximal effect
Outline: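 Antagonism measured as loss of luciferase signal in GH3 cells stably carrying a TRE-luciferase reporter, co-treated with compound and T3 (1 nM final) for 23.5 h at 37 C. Viability was read in the same well by CellTiter-Fluor.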

[3] = system: thyroid hormone receptor (rat, GH3 cells); test: qHTS assay to identify small molecule agonists of the thyroid receptor (TR) signaling pathway (AID 743066; calls by dose curve)
[4] = molecular target: Estrogen receptor (Homo sapiens) (UniProt P03372); test: qHTS assay to identify small molecule antagonists of the estrogen receptor alpha (ER-alpha) signaling pathway (AID 743069; active = well fitted curve in the direction sought with a large enough effect in the signal ratio in the repeat runs, not every such curve was filed as active; the % refers to the signal ratio)
Outline: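 Fluorescence intensity from a beta-lactamase FRET substrate served as the read-out. Cells: HEK293 with stably integrated ER-alpha-UAS-bla reporter. Agonist 17beta-estradiol was co-added with compounds; incubation 18 hr at 37C, substrate 2 hr at room temperature.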

[5] = qHTS assay to identify small molecule antagonists of the estrogen receptor alpha (ER-alpha) signaling pathway - cell viability counter screen (AID 743074; calls by dose curve; also: nearly all actives have a fitted effect of over 45% in size)
[6] = molecular target: Estrogen receptor (Homo sapiens) (UniProt P03372); test: qHTS assay to identify small molecule agonists of the estrogen receptor alpha (ER-alpha) signaling pathway (AID 743075; calls by dose curve)
[7] = molecular target: Estrogen receptor (Homo sapiens) (UniProt P03372); test: qHTS assay to identify small molecule agonists of the estrogen receptor alpha (ER-alpha) signaling pathway using the BG1 cell line (AID 743079); also: nearly all actives have a fitted effect of over 20% in size; also: potency is read from the fitted curve at half-maximal effect
[8] = qHTS assay to identify small molecule antagonists of the estrogen receptor alpha (ER-alpha) signaling pathway using the BG1 cell line (AID 743080; calls by dose curve;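 also: BG1 cells stimulated with 17beta-estradiol alongside compound; series mostly up to about 70 µM; nearly all actives have a fitted effect of over 25% in size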)
Outline: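 BG1-Luc-4E2 cells (endogenous full-length ER-alpha, stable 4×ERE-luciferase) were starved 5 days in phenol-red-free medium with 10% charcoal-stripped FBS, plated 24 h, then given compound plus 17beta-estradiol for 21.5 h at 37 C; ONE-Glo luminescence read after 30 min.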

[9] = qHTS assay to identify small molecule antagonists of the estrogen receptor alpha (ER-alpha) signaling pathway using the BG1 cell line - cell viability counter screen (AID 743081);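 also: compound given together with 17beta-estradiol as the ER stimulus; series mostly up to about 70 µM; nearly all actives have a fitted effect of over 45% in size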
Aromatase (Homo sapiens) = Aromatase (Homo sapiens) (UniProt P11511); test: qHTS assay to identify aromatase inhibitors (AID 743083); also: nearly all actives have a fitted effect of over 55% in size; also: potency is read from the fitted curve at half-maximal effect
[10] = qHTS assay to identify aromatase inhibitors - cell viability counter screen (AID 743084);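 also: cells stimulated with testosterone during compound exposure; nearly all actives have a fitted effect of over 55% in size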; also: potency is read from the fitted curve at half-maximal effect
[11] = molecular target: Aryl hydrocarbon receptor (Homo sapiens) (UniProt P35869); test: qHTS assay to identify small molecule that activate the aryl hydrocarbon receptor (AhR) signaling pathway (AID 743085); also: nearly all actives have a fitted effect of over 15% in size; also: potency is read from the fitted curve at half-maximal effect;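 as to activation: HG2L7.5c1 human HepG2 liver cells with stably integrated DRE-driven firefly reporter; series mostly up to about 70 µM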
Outline: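 Stably transfected human liver carcinoma cells (HG2L7.5c1; 20 DRE-firefly luciferase) were incubated 5 h, dosed, and kept 24 h at 37C. Agonism was scored from increased luciferase luminescence.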

[12] = molecular target: Peroxisome proliferator-activated receptor gamma (Homo sapiens) (UniProt P37231); test: qHTS assay to identify small molecule agonists of the peroxisome proliferator-activated receptor gamma (PPARg) signaling pathway (AID 743094; active = well fitted activation curve with a large enough effect in the signal ratio in the repeat runs, not every such curve was filed as active; the % refers to the signal ratio)
Outline: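 Cell-based bla reporter, HEK293H background, PPARg-driven UAS. Pre-incubation 5 h, 37C, 5% CO2. Compound 17 h, 37C. Substrate 1 h RT; fluorescence.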

[13] = molecular target: Peroxisome proliferator-activated receptor gamma (Homo sapiens) (UniProt P37231); test: qHTS assay to identify small molecule antagonists of the peroxisome proliferator-activated receptor gamma (PPARg) signaling pathway (AID 743191; calls by dose curve; also: series mostly up to about 63 µM; nearly all actives have a fitted effect of over 30% in size)
Outline: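 Beta-lactamase reporter under UAS control in HEK293H PPARg-bla cells; compound treatment 17 h at 37C. Read-out: fluorescence intensity after 1 h room-temperature incubation with LiveBLAzer B/G FRET substrate.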

[14] = qHTS assay to identify small molecule antagonists of the peroxisome proliferator-activated receptor gamma (PPARg) signaling pathway - cell viability counter screen (AID 743194); also: nearly all actives have a fitted effect of over 55% in size
Outline: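 Viability was measured as CellTiter-Glo luminescence in GeneBLAzer PPARg UAS-bla HEK293H cells. These cells had been exposed 17 h at 37 C to compounds together with rosiglitazone at 50 nM final, with the beta-lactamase readout taken in the same wells.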

[15] = qHTS assay for small molecule agonists of the antioxidant response element (ARE) signaling pathway (AID 743202; active = well fitted activation curve with a large enough effect in the signal ratio in the repeat runs, not every such curve was filed as active; the % refers to the signal ratio; also: potency is read from the fitted curve at half-maximal effect)
Outline: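 Beta-lactamase reporter activity, read as fluorescence intensity, reflects ARE/Nrf2 pathway induction in HepG2 cells after 16 h compound exposure at 37 C; substrate loading was 2 h at room temperature.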

[16] = qHTS assay for small molecule agonists of the antioxidant response element (ARE) signaling pathway - cell viability counter screen (AID 743203; calls by dose curve; also: nearly all actives have a fitted effect of over 55% in size; also: potency is read from the fitted curve at half-maximal effect)
Outline: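 Measured in the same wells as the beta-lactamase ARE reporter, this read-out is CellTiter-Glo luminescence from HepG2 ARE-bla cells given compounds for 16 hrs.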

[17] = qHTS assay for small molecule activators of the heat shock response signaling pathway - cell viability counter screen (AID 743209); also: nearly all actives have a fitted effect of over 50% in size
Outline: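 Same-well multiplex: after 2.5 h room-temperature incubation with LiveBLAzer B/G substrate and fluorescence reading, CellTiter-Glo reagent was added to HSE-bla HeLa cells that had received compound for 5 h at 37 C; luminescence read after 30 min.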

[18] = qHTS assay for small molecule activators of the heat shock response signaling pathway (AID 743210; active = well fitted activation curve with a large enough effect in the signal ratio in the repeat runs, with a control signal flat, not every such curve was filed as active; the % refers to the signal ratio;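 also: HeLa cells with beta-lactamase reporter driven by heat shock elements; series mostly up to about 63 µM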)
Outline: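 Fluorescence from a cleaved B/G FRET substrate (2.5 h, room temp) reports HSE-driven beta-lactamase in HeLa cells treated 5 h at 37 C with DMSO-dissolved compounds.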

[19] = qHTS assay to identify small molecule that activate the aryl hydrocarbon receptor (AhR) signaling pathway - cell viability counter screen (AID 743086);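 also: HepG2 liver cells carrying the AhR DRE luciferase reporter; series mostly up to about 70 µM; nearly all actives have a fitted effect of over 45% in size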
Outline: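 Cytotoxicity counter screen: CellTiter-Fluor signal (30 min, 37 C) in 4000 HepG2 cells/well carrying the DRE-luciferase reporter, following 24 h compound exposure at 37 C.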

Chain of Peroxisome proliferator-activated receptor gamma (Homo sapiens) (P37231 whole entry, looked up): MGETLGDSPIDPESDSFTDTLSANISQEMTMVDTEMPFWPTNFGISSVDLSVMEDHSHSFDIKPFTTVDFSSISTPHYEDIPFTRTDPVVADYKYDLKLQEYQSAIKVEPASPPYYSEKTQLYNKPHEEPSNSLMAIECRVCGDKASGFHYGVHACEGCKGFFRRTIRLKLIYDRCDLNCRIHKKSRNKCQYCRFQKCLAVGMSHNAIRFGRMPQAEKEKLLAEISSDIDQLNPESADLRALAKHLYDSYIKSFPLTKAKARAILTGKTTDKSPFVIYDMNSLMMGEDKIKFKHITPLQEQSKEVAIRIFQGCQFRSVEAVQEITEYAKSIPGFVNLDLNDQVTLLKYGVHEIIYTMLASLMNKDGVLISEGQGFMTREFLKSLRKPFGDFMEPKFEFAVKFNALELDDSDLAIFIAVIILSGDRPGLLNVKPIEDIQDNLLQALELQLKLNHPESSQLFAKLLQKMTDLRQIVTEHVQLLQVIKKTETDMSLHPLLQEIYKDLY
Chain of Aryl hydrocarbon receptor (Homo sapiens) (P35869 whole entry, looked up): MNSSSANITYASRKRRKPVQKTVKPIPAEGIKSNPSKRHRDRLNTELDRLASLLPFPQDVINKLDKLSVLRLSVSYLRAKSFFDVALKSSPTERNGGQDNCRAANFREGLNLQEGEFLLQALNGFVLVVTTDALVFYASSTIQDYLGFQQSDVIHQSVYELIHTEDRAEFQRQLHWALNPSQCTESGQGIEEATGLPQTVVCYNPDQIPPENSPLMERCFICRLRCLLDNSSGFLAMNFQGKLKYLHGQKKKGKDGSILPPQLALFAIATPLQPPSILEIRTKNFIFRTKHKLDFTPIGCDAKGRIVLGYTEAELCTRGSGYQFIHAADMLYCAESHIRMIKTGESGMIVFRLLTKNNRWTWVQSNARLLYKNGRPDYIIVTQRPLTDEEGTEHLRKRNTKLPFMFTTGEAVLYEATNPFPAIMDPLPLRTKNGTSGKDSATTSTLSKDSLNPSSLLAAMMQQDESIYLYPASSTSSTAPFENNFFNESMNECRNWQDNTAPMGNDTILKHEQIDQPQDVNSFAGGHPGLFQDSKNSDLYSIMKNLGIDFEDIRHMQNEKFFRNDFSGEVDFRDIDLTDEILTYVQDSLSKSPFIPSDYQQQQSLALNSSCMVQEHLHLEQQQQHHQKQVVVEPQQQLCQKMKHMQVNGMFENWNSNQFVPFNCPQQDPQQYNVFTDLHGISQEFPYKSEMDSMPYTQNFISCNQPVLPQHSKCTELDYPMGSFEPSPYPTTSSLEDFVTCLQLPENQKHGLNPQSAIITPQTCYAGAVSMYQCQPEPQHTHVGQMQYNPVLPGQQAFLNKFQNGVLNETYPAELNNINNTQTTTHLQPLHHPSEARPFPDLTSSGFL
Chain of Estrogen receptor (Homo sapiens) (P03372 whole entry, looked up): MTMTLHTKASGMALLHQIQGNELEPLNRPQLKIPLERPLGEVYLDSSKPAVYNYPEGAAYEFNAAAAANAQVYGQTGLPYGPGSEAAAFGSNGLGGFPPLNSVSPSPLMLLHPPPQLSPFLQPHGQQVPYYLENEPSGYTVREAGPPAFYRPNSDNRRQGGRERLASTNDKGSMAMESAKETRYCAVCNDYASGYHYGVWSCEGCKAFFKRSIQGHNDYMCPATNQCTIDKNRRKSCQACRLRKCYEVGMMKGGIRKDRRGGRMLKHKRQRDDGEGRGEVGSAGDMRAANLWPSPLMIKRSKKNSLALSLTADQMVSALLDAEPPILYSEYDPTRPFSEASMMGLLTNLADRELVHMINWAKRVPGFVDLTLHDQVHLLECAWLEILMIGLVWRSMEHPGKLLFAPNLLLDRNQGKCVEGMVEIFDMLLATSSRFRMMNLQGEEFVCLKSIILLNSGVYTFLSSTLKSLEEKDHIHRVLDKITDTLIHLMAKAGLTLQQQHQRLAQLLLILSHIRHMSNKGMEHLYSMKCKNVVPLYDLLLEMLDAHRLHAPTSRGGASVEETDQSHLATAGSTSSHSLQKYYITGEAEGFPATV
Chain of Aromatase (Homo sapiens) (P11511 whole entry, looked up): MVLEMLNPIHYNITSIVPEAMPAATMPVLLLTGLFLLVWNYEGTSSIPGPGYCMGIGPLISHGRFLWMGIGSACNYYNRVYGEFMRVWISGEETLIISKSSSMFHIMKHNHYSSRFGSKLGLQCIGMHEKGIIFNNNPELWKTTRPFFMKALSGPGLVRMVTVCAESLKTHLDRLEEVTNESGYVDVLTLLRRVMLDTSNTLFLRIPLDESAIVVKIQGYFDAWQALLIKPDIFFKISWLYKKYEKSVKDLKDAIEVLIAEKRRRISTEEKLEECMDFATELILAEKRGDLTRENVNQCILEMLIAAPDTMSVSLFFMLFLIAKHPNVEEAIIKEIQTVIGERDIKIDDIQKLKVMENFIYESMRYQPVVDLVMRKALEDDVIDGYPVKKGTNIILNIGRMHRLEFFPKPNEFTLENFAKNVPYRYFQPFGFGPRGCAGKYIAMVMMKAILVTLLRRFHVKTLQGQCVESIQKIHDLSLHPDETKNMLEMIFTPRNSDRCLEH

Structure (SMILES)	Potency [1]	Potency [2]	Potency [3]	Potency [4]	Potency [5]	Potency [6]	Potency [7]	Potency [8]	Potency [9]	Potency (Aromatase (Homo sapiens))	Potency [10]	Potency [11]	outcome [12]	Potency [13]	Potency [14]	Potency [15]	Potency [16]	Potency [17]	outcome [18]	Potency [19]
O=S1(=O)CCCO1	inactive	inactive	inactive	inactive	inactive	inactive	inactive	inactive	inactive	inactive	inactive	inactive	inactive	inactive	inactive	inactive	inactive	inactive	inactive	–
C=C[Si](OCCOC)(OCCOC)OCCOC	inactive	inactive	inactive	inactive	inactive	inactive	inactive	inactive	inactive	inactive	inactive	inactive	inactive	inactive	inactive	inactive	inactive	inactive	inactive	inactive
Cc1ccc(C(C)(C)C)cc1	inactive	inactive	inactive	inactive	inactive	inactive	inactive	inactive	inactive	inactive	inactive	inactive	inactive	inactive	inactive	inactive	inactive	inactive	inactive	inactive
NCCS(=O)(=O)O	inactive and 28.4 µM (active)	inactive	inactive	inactive	inactive	inactive	inactive	inactive	inactive	inactive	inactive	inactive	inactive	inactive	inactive	inactive	inactive	–	inactive	inactive
CCCCCCCCCCCCCO	inactive	inactive	inactive	inactive	inactive	inactive	inactive	inactive	inactive	inactive	inactive	inactive	inactive	inactive	inactive	inactive	inactive	–	inactive	inactive
O=C(O)c1cc(=O)[nH]c(=O)[nH]1	inactive	inactive	inactive	–	inactive	inactive	inactive	inactive	inactive	inactive	inactive	inactive	inactive	inactive	inactive	inactive	inactive	inactive	inactive	inactive
CC1(C)O[C@@H]2C[C@H]3[C@@H]4C[C@H](F)C5=CC(=O)C=C[C@]5(C)[C@@]4(F)[C@@H](O)C[C@]3(C)[C@]2(C(=O)CO)O1	inactive	inactive	inactive	–	inactive	inactive	inactive	inactive	inactive	inactive	inactive	inactive	–	inactive	inactive	inactive	inactive	inactive	inactive	inactive
CC(=O)O[C@]1(C(C)=O)CC[C@H]2[C@@H]3C=C(C)C4=CC(=O)CC[C@]4(C)[C@H]3CC[C@@]21C	inactive	27.3 µM (active)	inactive	–	inactive	inactive	inactive	inactive	inactive	inactive	inactive	inactive	inactive	–	inactive	19.3 µM (active) and 11.9 µM (active)	inactive	inactive	inactive	inactive
O=C1CCc2ccccc2O1	inactive	inactive	inactive	inactive	inactive	inactive	inactive	inactive	inactive	inactive	inactive	inactive	–	inactive	inactive	inactive	inactive	–	inactive	inactive
CC(=O)OC(C)C	inactive	inactive	inactive	inactive	inactive	inactive	–	inactive	inactive	inactive	inactive	inactive	inactive	inactive	inactive	inactive	inactive	inactive	inactive	–
CC1(C)NC(=O)N(c2ccc([N+](=O)[O-])c(C(F)(F)F)c2)C1=O	inactive	23.7 µM (active) and 24.3 µM (active)	inactive	–	inactive	–	–	–	inactive	inactive and 27.3 µM (active)	inactive	inactive	–	inactive	inactive	6.86 µM (active) and 26.6 µM (active)	inactive	–	inactive	inactive
c1ccc2cc3ccccc3cc2c1	inactive	inactive	inactive	–	inactive	inactive	–	–	inactive	inactive	inactive	–	–	inactive	inactive	inactive	inactive	inactive	–	inactive
CCCOCCO	inactive	inactive	inactive	–	inactive	–	–	–	inactive	inactive	inactive	inactive	inactive	inactive	inactive	inactive	inactive	inactive	inactive	–
c1ccc2c(c1)[nH]c1ccccc12	inactive	inactive	inactive	–	inactive	inactive	inactive	inactive	inactive	inactive	inactive	inactive	inactive	inactive	inactive	inactive	inactive	–	inactive	–
Cc1ccc(C)c(O)c1	inactive	inactive	inactive	–	inactive	–	–	–	inactive	inactive	inactive	inactive	–	inactive	inactive	inactive	inactive	inactive	inactive	inactive
C=CC(C)(O)CCC=C(C)C (stereo unspecified)	inactive	inactive	inactive	–	inactive	–	–	–	inactive	inactive	inactive	inactive	–	inactive	inactive	inactive	inactive	–	inactive	–

Structure (SMILES)	Potency [1]	Potency [2]	Potency [3]	Potency [4]	Potency [5]	Potency [6]	Potency [7]	Potency [8]	Potency [9]	Potency (Aromatase (Homo sapiens))	Potency [10]	Potency [11]	outcome [12]	Potency [13]	Potency [14]	Potency [15]	Potency [16]	Potency [17]	outcome [18]	Potency [19]
NCCOCCO	inactive	inactive	inactive	–	inactive	inactive	inactive	inactive	inactive	inactive	inactive	inactive	–	–	inactive	inactive	inactive	inactive	inactive	–
CC(C)(C)c1cccc(C(C)(C)C)c1O	inactive	inactive	inactive	–	inactive	inactive	inactive	inactive	inactive	inactive	inactive	inactive	–	inactive	inactive	inactive	inactive	inactive	inactive	–
CC/C=C\C/C=C\C/C=C\CCCCCCCC(=O)O	inactive	inactive	inactive	–	inactive	–	–	–	inactive	inactive	inactive	inactive	–	–	inactive	inactive and 34.4 µM (active)	inactive	inactive	inactive	inactive
O=C(O)c1ccc(O)cc1	inactive	inactive	inactive	–	inactive	–	–	–	inactive	inactive	inactive	inactive	–	inactive	inactive	–	inactive	–	inactive	–
COc1ccc2nc(N)sc2c1	inactive	inactive	inactive	–	inactive	inactive	30.6 µM (active) and 54.5 µM (active)	–	inactive	inactive	inactive	48.6 µM (active) and 27.3 µM (active)	–	inactive	inactive	inactive	inactive	inactive	–	inactive
ClC/C=C/CCl	inactive	inactive	inactive	–	inactive	inactive	inactive	inactive	inactive	inactive	inactive	–	inactive	inactive	inactive	24.1 µM (active) and 24.5 µM (active)	inactive	–	inactive	inactive
Nc1ccc(N)c(Cl)c1	inactive	inactive	inactive	–	inactive	–	–	inactive	inactive	61 µM (active) and inactive	61 µM (active) and inactive	54.4 µM (active) and 15.4 µM (active)	–	–	inactive	27.3 µM (active)	68.5 µM (active) and inactive	inactive	–	inactive
CCO[Si](CCCNC(N)=O)(OCC)OCC	inactive	inactive	inactive	–	inactive	inactive	inactive	inactive	inactive	inactive	inactive	inactive	inactive	inactive	inactive	inactive	inactive	–	inactive	–
CC(=O)Nc1ccc2c(c1)Cc1cc(NC(C)=O)ccc1-2	inactive	inactive	inactive	–	inactive	inactive	9.66 µM (active) and 864 nM (active)	–	inactive	inactive	inactive	inactive	inactive	inactive	inactive	inactive	inactive	–	inactive	inactive
COC(=O)C(C)Oc1ccc(Oc2ncc(C(F)(F)F)cc2Cl)cc1 (stereo unspecified)	inactive	inactive	inactive	–	inactive	inactive	–	inactive	inactive	inactive	inactive	inactive	–	inactive	inactive	–	inactive	inactive	inactive	inactive
C[C@]12C=CC(=O)C=C1CC[C@H]1[C@@H]3C[C@@H](O)[C@](O)(C(=O)CO)[C@@]3(C)C[C@H](O)[C@@]12F	inactive	inactive	inactive	–	inactive	inactive	4.73 µM (active) and 48.6 µM (active)	–	inactive	inactive	inactive	inactive	–	inactive	inactive	inactive	inactive	inactive	inactive	inactive
COC(=O)CC(=O)OC	inactive	inactive	inactive	–	inactive	inactive	inactive	inactive	inactive	inactive	inactive	inactive	inactive	inactive	inactive	inactive	inactive	inactive	inactive	–
CCOC(=O)C(C)Oc1ccc(Oc2cnc3cc(Cl)ccc3n2)cc1 (stereo unspecified)	inactive	inactive	inactive	–	inactive	inactive	inactive	inactive	inactive	inactive	inactive	–	–	inactive	inactive	inactive	inactive	–	–	inactive
CN1CCOCC1	inactive	inactive	inactive	–	inactive	–	–	–	inactive	inactive	inactive	inactive	–	–	–	inactive	inactive	inactive	inactive	inactive
CC(=O)O[C@]1(C(C)=O)CC[C@H]2[C@@H]3C=C(Cl)C4=CC(=O)CC[C@]4(C)[C@H]3CC[C@@]21C	inactive	26.6 µM (active) and 54.4 µM (active)	inactive	–	inactive	inactive	–	–	inactive	inactive	inactive	inactive	–	–	–	–	–	–	inactive	inactive
